Experimental data taken from the supplement of paper PMC10849652.
Of roughly 8,800 targets only a part is listed; those with a hit were picked by preference. About 0.5% of all pairs of compound and target were hits. Unmarked numbers belong to inactive results.

Experiments:
Assay in all cases: log2 fold change, soluble protein after heating vs DMSO (PISA); higher = thermal stabilisation; K562 lysate, 10 uM; active = over 0.2 and 3.5 SD of the protein, either way, in both replicates (recomputed)
[1] = compound: NCC(=O)Nc1ccc(-n2nc(C(F)(F)F)cc2-c2ccc3c(ccc4ccccc43)c2)cc1
How it was run: (§1)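 Pellets of K562 cells were dounce-homogenised in PBS pH 7.4 with 1 mM MgCl2, and the crude extract was held at 1 mg/mL protein for a 30 min treatment with 10 μM compound. Aliquots were heated for 3 min over 48°C-58°C and pooled before NP-40 was added to 0.5% at 4°C. The supernatant from 21,000xg for 90 min was quantified by TMTpro 16plex LC-MS/MS with channel sums equalised. Values are reported from duplicates as log-two fold change in thermal stability relative to solvent controls.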

vorinostat = compound: O=C(CCCCCCC(=O)Nc1ccccc1)NO [vorinostat]
How it was run: as §1

silmitasertib = compound: O=C(O)c1ccc2c(c1)nc(Nc1cccc(Cl)c1)c1ccncc12 [silmitasertib]
How it was run: as §1

[2] = compound: O=C1NC(=O)C(c2cnc3ccccn23)=C1c1cn2c3c(cc(F)cc13)CN(C(=O)N1CCCCC1)CC2
How it was run: as §1

entospletinib = compound: c1cn2cc(-c3ccc4cn[nH]c4c3)nc(Nc3ccc(N4CCOCC4)cc3)c2n1 [entospletinib]
How it was run: as §1

UniProt O00170, sequence (O00170 whole entry, looked up): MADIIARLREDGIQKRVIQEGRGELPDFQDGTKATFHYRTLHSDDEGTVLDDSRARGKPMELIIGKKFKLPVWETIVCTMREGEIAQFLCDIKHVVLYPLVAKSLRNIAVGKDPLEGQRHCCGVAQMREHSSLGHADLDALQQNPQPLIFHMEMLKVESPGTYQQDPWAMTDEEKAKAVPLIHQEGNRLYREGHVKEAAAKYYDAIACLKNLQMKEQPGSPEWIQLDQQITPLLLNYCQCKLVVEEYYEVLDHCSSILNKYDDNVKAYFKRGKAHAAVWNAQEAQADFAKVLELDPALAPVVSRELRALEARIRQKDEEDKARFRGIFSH
UniProt Q9Y303, sequence (Q9Y303 whole entry, looked up): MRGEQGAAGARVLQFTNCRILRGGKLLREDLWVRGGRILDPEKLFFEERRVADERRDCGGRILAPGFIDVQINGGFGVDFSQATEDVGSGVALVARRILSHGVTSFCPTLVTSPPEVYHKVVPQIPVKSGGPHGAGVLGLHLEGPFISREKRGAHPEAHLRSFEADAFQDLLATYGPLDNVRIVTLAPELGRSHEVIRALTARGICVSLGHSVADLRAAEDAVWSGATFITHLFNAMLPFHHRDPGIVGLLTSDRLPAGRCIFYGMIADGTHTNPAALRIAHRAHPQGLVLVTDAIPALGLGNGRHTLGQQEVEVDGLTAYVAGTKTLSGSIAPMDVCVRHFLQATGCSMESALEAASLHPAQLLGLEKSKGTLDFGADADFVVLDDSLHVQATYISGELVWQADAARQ
UniProt Q9BRQ8, sequence (Q9BRQ8 whole entry, looked up): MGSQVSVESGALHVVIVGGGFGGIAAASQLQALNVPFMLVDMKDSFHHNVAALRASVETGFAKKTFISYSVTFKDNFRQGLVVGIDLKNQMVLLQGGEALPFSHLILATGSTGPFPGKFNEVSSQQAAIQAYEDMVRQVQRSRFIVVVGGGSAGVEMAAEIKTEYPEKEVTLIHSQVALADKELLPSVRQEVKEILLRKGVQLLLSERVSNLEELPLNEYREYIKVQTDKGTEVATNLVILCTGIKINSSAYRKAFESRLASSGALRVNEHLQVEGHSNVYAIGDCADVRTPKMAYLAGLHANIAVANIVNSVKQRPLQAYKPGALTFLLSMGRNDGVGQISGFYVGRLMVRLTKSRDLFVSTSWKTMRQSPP
UniProt O00763, sequence (O00763 whole entry, looked up): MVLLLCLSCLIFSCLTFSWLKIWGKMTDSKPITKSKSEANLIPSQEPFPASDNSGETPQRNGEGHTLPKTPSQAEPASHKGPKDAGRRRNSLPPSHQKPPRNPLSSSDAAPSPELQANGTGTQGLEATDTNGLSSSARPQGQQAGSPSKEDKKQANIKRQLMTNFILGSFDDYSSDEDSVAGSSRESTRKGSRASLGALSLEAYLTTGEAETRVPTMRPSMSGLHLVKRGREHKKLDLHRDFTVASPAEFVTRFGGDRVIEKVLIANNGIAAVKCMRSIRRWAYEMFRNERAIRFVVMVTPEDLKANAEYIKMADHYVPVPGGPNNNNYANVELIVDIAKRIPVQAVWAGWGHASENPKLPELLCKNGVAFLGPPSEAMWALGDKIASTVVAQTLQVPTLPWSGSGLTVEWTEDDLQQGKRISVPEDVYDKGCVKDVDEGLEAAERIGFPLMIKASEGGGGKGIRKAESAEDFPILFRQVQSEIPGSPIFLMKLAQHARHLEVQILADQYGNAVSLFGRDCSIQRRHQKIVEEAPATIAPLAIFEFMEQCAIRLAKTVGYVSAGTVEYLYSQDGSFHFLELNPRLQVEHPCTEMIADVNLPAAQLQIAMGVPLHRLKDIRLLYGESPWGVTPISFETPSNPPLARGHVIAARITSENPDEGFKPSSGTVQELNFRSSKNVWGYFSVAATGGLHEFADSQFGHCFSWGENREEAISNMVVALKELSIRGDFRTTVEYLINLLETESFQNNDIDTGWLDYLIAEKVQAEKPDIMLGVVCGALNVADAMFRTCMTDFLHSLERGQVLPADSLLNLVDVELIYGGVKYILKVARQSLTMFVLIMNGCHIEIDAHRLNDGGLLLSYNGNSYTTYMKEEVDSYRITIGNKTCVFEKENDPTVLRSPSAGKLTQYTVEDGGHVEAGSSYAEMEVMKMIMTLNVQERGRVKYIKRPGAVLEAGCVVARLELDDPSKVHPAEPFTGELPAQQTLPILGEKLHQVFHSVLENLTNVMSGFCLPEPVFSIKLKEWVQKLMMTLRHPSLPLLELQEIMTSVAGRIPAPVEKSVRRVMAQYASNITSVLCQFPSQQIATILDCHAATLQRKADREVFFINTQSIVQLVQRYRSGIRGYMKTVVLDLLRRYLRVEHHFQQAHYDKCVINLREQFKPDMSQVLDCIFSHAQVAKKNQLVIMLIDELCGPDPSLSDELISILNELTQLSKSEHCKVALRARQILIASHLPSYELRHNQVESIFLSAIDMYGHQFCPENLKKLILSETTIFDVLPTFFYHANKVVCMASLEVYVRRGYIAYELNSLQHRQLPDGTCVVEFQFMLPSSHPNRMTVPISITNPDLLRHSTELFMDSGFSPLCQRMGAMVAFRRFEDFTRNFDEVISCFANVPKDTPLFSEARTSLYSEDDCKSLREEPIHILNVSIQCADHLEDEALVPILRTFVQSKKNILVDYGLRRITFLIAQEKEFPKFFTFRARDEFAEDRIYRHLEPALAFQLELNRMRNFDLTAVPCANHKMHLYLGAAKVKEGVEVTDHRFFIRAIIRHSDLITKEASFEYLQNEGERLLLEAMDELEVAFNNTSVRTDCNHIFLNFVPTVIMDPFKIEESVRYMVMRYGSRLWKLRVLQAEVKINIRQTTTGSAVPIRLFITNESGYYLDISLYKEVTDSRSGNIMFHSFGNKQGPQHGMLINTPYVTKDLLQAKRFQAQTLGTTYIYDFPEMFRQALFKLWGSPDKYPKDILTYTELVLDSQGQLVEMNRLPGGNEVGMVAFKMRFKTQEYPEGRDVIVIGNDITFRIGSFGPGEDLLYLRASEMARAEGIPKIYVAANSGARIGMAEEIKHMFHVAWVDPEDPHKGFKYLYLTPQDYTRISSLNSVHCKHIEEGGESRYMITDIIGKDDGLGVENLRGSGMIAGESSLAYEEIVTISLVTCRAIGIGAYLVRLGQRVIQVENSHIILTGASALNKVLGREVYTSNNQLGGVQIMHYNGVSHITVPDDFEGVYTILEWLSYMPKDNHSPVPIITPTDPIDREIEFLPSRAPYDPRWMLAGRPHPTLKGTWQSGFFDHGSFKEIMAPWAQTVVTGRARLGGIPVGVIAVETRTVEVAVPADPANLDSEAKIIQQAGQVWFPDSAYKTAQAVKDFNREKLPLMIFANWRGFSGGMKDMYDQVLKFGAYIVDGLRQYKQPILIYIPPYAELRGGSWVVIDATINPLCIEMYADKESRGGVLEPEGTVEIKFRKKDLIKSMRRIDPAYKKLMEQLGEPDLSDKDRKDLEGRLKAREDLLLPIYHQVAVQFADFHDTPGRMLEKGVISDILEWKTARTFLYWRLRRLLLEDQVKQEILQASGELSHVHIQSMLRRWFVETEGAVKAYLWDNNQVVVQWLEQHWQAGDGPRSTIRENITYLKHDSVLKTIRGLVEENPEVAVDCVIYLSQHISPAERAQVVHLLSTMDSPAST
UniProt Q96NW4, sequence (Q96NW4 whole entry, looked up): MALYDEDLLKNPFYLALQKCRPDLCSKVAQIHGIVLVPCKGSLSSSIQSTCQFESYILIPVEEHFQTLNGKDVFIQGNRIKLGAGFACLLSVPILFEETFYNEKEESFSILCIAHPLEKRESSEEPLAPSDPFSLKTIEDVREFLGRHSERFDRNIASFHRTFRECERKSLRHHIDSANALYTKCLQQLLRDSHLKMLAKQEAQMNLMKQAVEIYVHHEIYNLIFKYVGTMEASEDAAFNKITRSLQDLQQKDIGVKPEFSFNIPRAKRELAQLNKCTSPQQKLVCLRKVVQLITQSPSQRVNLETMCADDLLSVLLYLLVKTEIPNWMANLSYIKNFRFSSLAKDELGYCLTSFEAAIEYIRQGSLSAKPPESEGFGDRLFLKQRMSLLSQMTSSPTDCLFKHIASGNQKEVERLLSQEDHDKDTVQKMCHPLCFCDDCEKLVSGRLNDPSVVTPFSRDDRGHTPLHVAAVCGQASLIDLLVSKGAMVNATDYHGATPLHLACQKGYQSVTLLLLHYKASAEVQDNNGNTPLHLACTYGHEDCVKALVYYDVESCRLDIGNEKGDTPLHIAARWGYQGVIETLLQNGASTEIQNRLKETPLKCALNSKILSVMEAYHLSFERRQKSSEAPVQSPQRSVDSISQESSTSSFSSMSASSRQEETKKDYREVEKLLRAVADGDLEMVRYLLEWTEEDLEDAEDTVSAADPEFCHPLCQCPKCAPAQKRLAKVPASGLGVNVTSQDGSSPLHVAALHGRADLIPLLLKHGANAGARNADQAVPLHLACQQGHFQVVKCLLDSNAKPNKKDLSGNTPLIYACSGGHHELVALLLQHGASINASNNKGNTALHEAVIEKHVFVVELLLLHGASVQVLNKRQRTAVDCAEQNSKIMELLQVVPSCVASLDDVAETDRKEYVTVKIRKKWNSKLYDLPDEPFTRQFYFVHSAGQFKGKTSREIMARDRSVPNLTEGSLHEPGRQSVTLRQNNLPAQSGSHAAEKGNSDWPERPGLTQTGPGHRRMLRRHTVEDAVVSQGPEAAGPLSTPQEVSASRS
UniProt P31751, sequence (P31751 whole entry, looked up): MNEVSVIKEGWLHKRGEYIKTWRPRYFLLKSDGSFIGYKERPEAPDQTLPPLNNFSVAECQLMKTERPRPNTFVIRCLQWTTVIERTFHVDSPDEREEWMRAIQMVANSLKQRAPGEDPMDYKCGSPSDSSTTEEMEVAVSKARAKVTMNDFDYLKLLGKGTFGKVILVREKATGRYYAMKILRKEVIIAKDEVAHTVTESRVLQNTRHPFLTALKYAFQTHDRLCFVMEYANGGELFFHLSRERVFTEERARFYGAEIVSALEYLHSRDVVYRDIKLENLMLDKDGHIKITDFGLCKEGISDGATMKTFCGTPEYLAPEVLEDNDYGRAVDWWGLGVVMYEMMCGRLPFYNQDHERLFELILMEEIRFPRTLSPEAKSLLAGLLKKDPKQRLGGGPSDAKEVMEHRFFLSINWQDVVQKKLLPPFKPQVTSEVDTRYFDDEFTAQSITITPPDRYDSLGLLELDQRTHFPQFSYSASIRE

Question: How did the log2 fold change [1] turn out when ARL15 (UniProt Q9NXU5) was run?
Answer: 0.007

Question: What about the log2 fold change (vorinostat) of the same target?
Answer: -0.109

Question: What about the log2 fold change (silmitasertib) of the same target?
Answer: 0.016

Question: And the log2 fold change [2]?
Answer: -0.029

Question: What about the log2 fold change (entospletinib) of the same target?
Answer: 0.014

Question: With ACLY (UniProt P53396) as the target, how does the log2 fold change [1] read?
Answer: -0.008

Question: And the log2 fold change (vorinostat)?
Answer: -0.029

Question: And the log2 fold change (silmitasertib)?
Answer: 0.012

Question: What about the log2 fold change [2] of the same target?
Answer: -0.018

Question: What about the log2 fold change (entospletinib) of the same target?
Answer: 0.014

Question: Which log2 fold change [1] does the source give for ACAT1 (UniProt P24752) here?
Answer: 0.011

Question: And the log2 fold change (vorinostat)?
Answer: -1.05 (active)

Question: And the log2 fold change (silmitasertib)?
Answer: -0.037

Question: What about the log2 fold change [2] of the same target?
Answer: -0.014

Question: What about the log2 fold change (entospletinib) of the same target?
Answer: 0.018

Question: How did the log2 fold change [1] turn out when APOBEC3C (UniProt Q9NRW3) was run?
Answer: 0.055

Question: And the log2 fold change (vorinostat)?
Answer: -0.278 (active)

Question: And the log2 fold change (silmitasertib)?
Answer: 0.043

Question: And the log2 fold change [2]?
Answer: -0.066

Question: What about the log2 fold change (entospletinib) of the same target?
Answer: -0.007

Question: With ABCC5 (UniProt O15440) as the target, how does the log2 fold change [1] read?
Answer: 0.025

Question: And the log2 fold change (vorinostat)?
Answer: 0.042

Question: What about the log2 fold change (silmitasertib) of the same target?
Answer: -0.023

Question: What about the log2 fold change [2] of the same target?
Answer: -0.028

Question: And the log2 fold change (entospletinib)?
Answer: -0.036

Question: ADRM1 (UniProt Q16186) was tested. Which log2 fold change [1] did it give?
Answer: 0.051

Question: What about the log2 fold change (vorinostat) of the same target?
Answer: -0.231 (active)

Question: And the log2 fold change (silmitasertib)?
Answer: -0.027

Question: What about the log2 fold change [2] of the same target?
Answer: -0.04

Question: And the log2 fold change (entospletinib)?
Answer: -0.002

Question: For AIP (UniProt O00170), which log2 fold change [1] is on record?
Answer: -0.001

Question: What about the log2 fold change (vorinostat) of the same target?
Answer: -0.061

Question: And the log2 fold change (silmitasertib)?
Answer: -0.032

Question: And the log2 fold change [2]?
Answer: 0.003

Question: And the log2 fold change (entospletinib)?
Answer: -0.003

Question: With AMDHD2 isoform 3 (UniProt Q9Y303) as the target, how does the log2 fold change [1] read?
Answer: 0.038

Question: What about the log2 fold change (vorinostat) of the same target?
Answer: 0.088

Question: And the log2 fold change (silmitasertib)?
Answer: -0.004

Question: What about the log2 fold change [2] of the same target?
Answer: -0.002

Question: What about the log2 fold change (entospletinib) of the same target?
Answer: 0.056

Question: Which results are given for AMPD3 isoform 4 (UniProt Q01432)?
Answer: log2 fold change [1]: -0.038; log2 fold change (vorinostat): 0.256 (active); log2 fold change (silmitasertib): -0.005; log2 fold change [2]: -0.021; log2 fold change (entospletinib): 0.018

Question: Which results are given for ABHD16A (UniProt O95870)?
Answer: log2 fold change [1]: 0.007; log2 fold change (vorinostat): 0.906 (active); log2 fold change (silmitasertib): -0.1; log2 fold change [2]: -0.056; log2 fold change (entospletinib): -0.01

Question: ARAP1 (UniProt Q96P48) was tested. Which log2 fold change [1] did it give?
Answer: -0.04

Question: And the log2 fold change (vorinostat)?
Answer: -0.379 (active)

Question: What about the log2 fold change (silmitasertib) of the same target?
Answer: 0.017

Question: What about the log2 fold change [2] of the same target?
Answer: -0.014

Question: And the log2 fold change (entospletinib)?
Answer: -0.012

Question: With AKAP8L (UniProt Q9ULX6) as the target, how does the log2 fold change [1] read?
Answer: -0.045

Question: And the log2 fold change (vorinostat)?
Answer: -0.213

Question: What about the log2 fold change (silmitasertib) of the same target?
Answer: -0.001

Question: And the log2 fold change [2]?
Answer: -0.078

Question: What about the log2 fold change (entospletinib) of the same target?
Answer: -0.019

Question: What does the source list for AMMECR1 (UniProt Q9Y4X0)?
Answer: log2 fold change [1]: 0.004; log2 fold change (vorinostat): -0.387 (active); log2 fold change (silmitasertib): 0.003; log2 fold change [2]: -0.016; log2 fold change (entospletinib): 0

Question: Which results are given for ACACB (UniProt O00763)?
Answer: log2 fold change [1]: -0.026; log2 fold change (vorinostat): -0.438 (active); log2 fold change (silmitasertib): 0.03; log2 fold change [2]: -0.009; log2 fold change (entospletinib): 0.088

Question: For AIFM2 (UniProt Q9BRQ8), which log2 fold change [1] is on record?
Answer: -0.014

Question: And the log2 fold change (vorinostat)?
Answer: -0.261

Question: What about the log2 fold change (silmitasertib) of the same target?
Answer: -0.015

Question: What about the log2 fold change [2] of the same target?
Answer: 0.188

Question: And the log2 fold change (entospletinib)?
Answer: 0.003

Question: What does the source list for ANLN (UniProt Q9NQW6)?
Answer: log2 fold change [1]: 0.018; log2 fold change (vorinostat): -0.656 (active); log2 fold change (silmitasertib): -0.011; log2 fold change [2]: -0.009; log2 fold change (entospletinib): 0

Question: With ARGLU1 (UniProt Q9NWB6) as the target, how does the log2 fold change [1] read?
Answer: 0.01

Question: And the log2 fold change (vorinostat)?
Answer: 0.116

Question: And the log2 fold change (silmitasertib)?
Answer: 0.008

Question: And the log2 fold change [2]?
Answer: -0.067

Question: What about the log2 fold change (entospletinib) of the same target?
Answer: -0.054

Question: Which results are given for ACIN1 isoform 5 (UniProt Q9UKV3)?
Answer: log2 fold change [1]: 0.035; log2 fold change (vorinostat): 0.007; log2 fold change (silmitasertib): 0.001; log2 fold change [2]: -0.012; log2 fold change (entospletinib): -0.003

Question: For ABCA3 (UniProt Q99758), which log2 fold change [1] is on record?
Answer: -0.157

Question: What about the log2 fold change (vorinostat) of the same target?
Answer: 0.087

Question: What about the log2 fold change (silmitasertib) of the same target?
Answer: -0.062

Question: And the log2 fold change [2]?
Answer: 0

Question: And the log2 fold change (entospletinib)?
Answer: 0.28

Question: For AKT2 (UniProt P31751), which log2 fold change [1] is on record?
Answer: -0.021

Question: And the log2 fold change (vorinostat)?
Answer: -0.175

Question: And the log2 fold change (silmitasertib)?
Answer: 0.011

Question: And the log2 fold change [2]?
Answer: -0.019

Question: What about the log2 fold change (entospletinib) of the same target?
Answer: 0.008

Question: Which log2 fold change [1] does the source give for ADD1 isoform 3 (UniProt P35611) here?
Answer: -0.024

Question: And the log2 fold change (vorinostat)?
Answer: 0.048

Question: What about the log2 fold change (silmitasertib) of the same target?
Answer: -0.012

Question: And the log2 fold change [2]?
Answer: -0.022

Question: What about the log2 fold change (entospletinib) of the same target?
Answer: -0.014

Question: With AP1G2 (UniProt O75843) as the target, how does the log2 fold change [1] read?
Answer: 0.071

Question: And the log2 fold change (vorinostat)?
Answer: -0.31 (active)

Question: And the log2 fold change (silmitasertib)?
Answer: -0.03

Question: What about the log2 fold change [2] of the same target?
Answer: 0.008

Question: And the log2 fold change (entospletinib)?
Answer: 0.018

Question: ANKRD27 (UniProt Q96NW4) was tested. Which log2 fold change [1] did it give?
Answer: -0.066

Question: And the log2 fold change (vorinostat)?
Answer: -0.451 (active)

Question: And the log2 fold change (silmitasertib)?
Answer: -0.025

Question: What about the log2 fold change [2] of the same target?
Answer: 0.022

Question: What about the log2 fold change (entospletinib) of the same target?
Answer: 0.01

Question: ARHGAP21 (UniProt Q5T5U3) was tested. Which log2 fold change [1] did it give?
Answer: 0.021

Question: What about the log2 fold change (vorinostat) of the same target?
Answer: -0.364 (active)

Question: What about the log2 fold change (silmitasertib) of the same target?
Answer: 0.014

Question: What about the log2 fold change [2] of the same target?
Answer: -0.041

Question: What about the log2 fold change (entospletinib) of the same target?
Answer: -0.104
